# According to paper PMC5540273 (PLoS ONE, 2017):
# Assays:
# Details in all cases: concentration: 1 μM,replicates: in singlicate; n = 1
# MTOR = test system: MTOR
# MUSK = test system: MUSK
# MYLK2 = test system: MYLK2
# MYLK4 = test system: MYLK4
# MYLK = test system: MYLK
# MYO3A = test system: MYO3A
# MYO3B = test system: MYO3B
# NDR1 = test system: T1, NDR1
# T1 construct: gene STK38
# NDR2 = test system: NDR2
# NEK10 = test system: NEK10
# 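Further: KINOMEscan kinase panel screen.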
Structure (SMILES),%Inh (MTOR) [%],%Inh (MUSK) [%],%Inh (MYLK2) [%],%Inh (MYLK4) [%],%Inh (MYLK) [%],%Inh (MYO3A) [%],%Inh (MYO3B) [%],%Inh (NDR1) [%],%Inh (NDR2) [%],%Inh (NEK10) [%]
NC(=O)Nc1sc(-c2ccc(F)cc2)cc1C(N)=O [GW789449],23,0,11,97.8,10,0,0,3,7,3
Cn1ccc2ncnc(Oc3ccc(NC(=O)Nc4cccc(C(F)(F)F)c4)c(F)c3)c21,10,99.4,0,7,19,8,49,10,8,7
N#Cc1cccc(C(=O)NC2CCN(c3ccnc(Nc4ccc(F)cc4)n3)C2)c1 (stereo not shown) [GSK1379708],4,0,0,0,0,4,0,0,41,1
Cn1ccc2ncnc(Oc3ccc(NC(=O)Nc4cc(C(C)(C)C)on4)c(Cl)c3)c21,37,80,13,0,17,0,40,0,1,0
CC(=O)c1c(-c2ccncc2)[nH]c(-c2ccncc2)c1C [GW493036],0,8,4,7,4,42,0,19,0,0
Nc1nccc(-c2ccc3c(N)n[nH]c3c2)n1 [GSK1034945],0,9,85,83,21,8,0,0,0,0
O=C(Nc1ccc(Oc2ccc3nc(NC(=O)C4CC4)cn3n2)c(F)c1)c1cccn(-c2ccccc2)c1=O,21,99.5,0,0,0,0,0,3,0,0
